hcDAF-12 act: activators of H. contortus DAF-12 nuclear receptor; HEK293 hcDAF-12 lit1-tk-luc reporter, luminescence; 0% DMSO, 100% Δ7-dafachronic acid; activation, % at 6.8 µM; 370,000 compounds, 1.4% hits; AID 652067;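 active means activation above the mean of all tested compounds plus 3 SD, cut at about 5.5% in these data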;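 further: 100% = response to 3 µM Δ7-dafachronic acid high control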
DAX1 inh-1: blocks DAX1 repression of SF-1 activated StAR promoter; HEK293T StAR-luciferase reporter, SF-1/DAX-1 repression relief; inhibition, % at 6.8 µM; 370,000 compounds, 1.1% hits; AID 652010;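 active means inhibition above the mean over all tested compounds plus 3 SD, cut at about 3.6% in these data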;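 further: 0% = DAX-1 cells with DMSO and 100% = cells lacking DAX-1 with DMSO; higher inhibition means more luminescence from relief of DAX-1 repression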
GAA850 FXN act: activators of GAA850 frataxin (FXN) promoter | HEK293 lucGAA850 FXN promoter luciferase reporter, 24 h; percent of 10 µM SAHA response | activation, % at 6 µM | 360,000 compounds, 0.56% hits | AID 540364;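 active means activation above the average of all compounds screened plus 3 SD, cutoff fixed separately per campaign, cut at about 7.5% in these data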;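 further: 0% = DMSO wells and 100% = 10 µM SAHA wells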
hgDAF12 agonist: activates the H. glycines DAF-12 receptor ligand-binding domain. HEK293 GAL4-hgDAF12 UAS-luciferase reporter, agonist luminescence; normalized to butyrate control. activation, % at 6.8 µM. 370,000 compounds, 1.8% hits. AID 687014;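 active means activation above a cutoff set at the mean of all screened compounds plus 3 SD, cut at about 10% in these data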;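 further: 0% = DMSO wells and 100% = sodium butyrate wells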
DAX1 inh-2: NR0B1 (DAX1) inhibition. P51843. HEK293 Gal4-DAX1 luciferase reporter, luminescence. inhibition, % at 6.75 µM. 340,000 compounds, 0.99% hits;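 active means inhibition above the mean over all tested compounds plus 3 SD, cut at about 4.2% in these data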;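 further: 0% = DAX1-transfected cells with DMSO and 100% = empty-vector control cells with DMSO; inhibition shows as a rise in luminescence from relieved DAX1 repression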
Target sequence (P51843 207-470 limits assumed): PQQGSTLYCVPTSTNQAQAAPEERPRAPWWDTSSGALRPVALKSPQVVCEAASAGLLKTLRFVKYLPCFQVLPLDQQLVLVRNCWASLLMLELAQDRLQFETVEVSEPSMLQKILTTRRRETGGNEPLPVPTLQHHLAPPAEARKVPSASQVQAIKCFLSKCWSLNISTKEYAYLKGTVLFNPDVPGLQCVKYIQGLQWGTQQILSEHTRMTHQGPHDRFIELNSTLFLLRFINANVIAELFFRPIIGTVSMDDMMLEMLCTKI
ssDAF12 agonist: S. stercoralis DAF-12 activation, primary screen. AID 652126. HEK293 ssDAF-12/GRIP1 lit1-tk-luc reporter, luminescence; % of 3 µM dafachronic acid response. 370,000 compounds, 1% hits. activation, % at 6.8 µM;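 active means activation above the mean over all tested compounds plus 3 SD, cut at about 0.9% in these data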;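 further: 0% = DMSO-only wells and 100% = 3 µM delta7-dafachronic acid wells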
GAA30 counter: counter-screen for GAA850 frataxin promoter activators: GAA30 promoter activation. shares compounds with GAA850 FXN act. HEK293 lucGAA30 FXN promoter luciferase, 24 h; DMSO = 0%, 5 µM ipriflavone = 100%. activation, % at 6 µM. 1,900 compounds, 66% hits;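 active means mean activation above the mean of solvent-only control wells plus 3 SD, cut at about 22% in these data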;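 further: counterscreen of GAA850 promoter hits where activity marks nonselective or luminescence artifacts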
GAA850 confirm: GAA850 FXN promoter activation confirmation | 1,900 compounds, 86% hits | activation, % at 6 µM | shares compounds with GAA850 FXN act | HEK293 lucGAA850 FXN promoter luciferase reporter, 24 h; 100% = activation by SAHA;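 active means mean activation above a set limit taken from the primary screen, cut at about 8% in these data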;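 further: 0% = DMSO wells and 100% = 10 µM SAHA wells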
Active calls of the source: *; · = no result given. An excerpt weighted towards active compounds, which were near 4.5% of everything screened.

SMILES	hcDAF-12 act	DAX1 inh-1	GAA850 FXN act	hgDAF12 agonist	DAX1 inh-2	ssDAF12 agonist	others
COc1ccccc1-c1nc(-c2ccc(C)nc2OC)no1	3	2	8.8*	5	0	-1	GAA30 counter=121*;GAA850 confirm=40*
CCC(Oc1ccc(F)cc1)C(=O)N1CCCCCCC1 (stereo unspecified)	0	0	2	1	3	0
N/C(=N\OC(=O)c1cccs1)c1cccnc1	3	1	3	3	3	-1
COC(=O)[C@]12C[C@H](CC(=O)N3CCOCC3)C(=O)N(Cc3cccc4ccccc34)C1=C[C@H](COCc1ccccc1)O[C@@H]2C	-2	-1	·	-1	·	-1
COC(=O)[C@]12C[C@H](CC(=O)NCc3cccc(C(F)(F)F)c3)C(=O)N(CCc3ccc(OC)c(OC)c3)C1=C[C@H](COCc1ccccc1)O[C@@H]2C	-4	-2	·	-2	·	-1
Cc1cc(C)c(C)c(S(=O)(=O)NCC(=O)N2CCCC2)c1C	-3	0	-2	1	1	0.9*
CN(C)CCCN1C(=O)c2cccc3c([N+](=O)[O-])ccc(c23)C1=O	0	-1	7.7*	-3	-1	-1	GAA30 counter=-24;GAA850 confirm=12*
Cc1ccc(-n2nnc(-c3ccnc4ccccc34)n2)cc1	3	2	1	5	1	0
C=CCN1C(C(=O)OC)CN(Cc2cn(Cc3ccc(F)cc3)nn2)CCS1(=O)=O (stereo unspecified)	-2	2	·	1	·	-1
COc1cc2sc3cc(NCC[C@@H]4CCCN4C)ccc3c(=O)c2cc1OC	1	1	9.9*	9	1	0	GAA30 counter=83*;GAA850 confirm=42*
O=C(N/N=C/c1cc2c(cc1[N+](=O)[O-])OCO2)c1ccc2c(c1)OCO2	0	0	4	0	0	-1
NC(=O)c1cccnc1Nc1cccc(F)c1	-1	0	-1	4	-1	-1
CC1CCC2(CC1)CCC2NCc1ccc(Cl)c(Cl)c1 (stereo unspecified)	-1	·	·	1	·	-1
Cc1ccc(-c2nc(CN3CCCCC3)cc(CN3CCCCC3)c2O)cc1	1	1	7.9*	-5	·	-1	GAA30 counter=29*;GAA850 confirm=17*
CCOC(=O)C(=O)C1=C(N2CCOCC2)/C(=C\c2ccc(F)cc2)CC1	0	0	7.6*	-2	1	-1	GAA30 counter=18;GAA850 confirm=9.0*
COc1cc(/C=N/Nc2nc3ccccc3s2)ccc1OC(=O)c1ccccc1F	4	1	9.3*	3	1	1	GAA30 counter=118*;GAA850 confirm=41*
Cc1cc(C)c2c(N)c(C(=O)Nc3ccc([N+](=O)[O-])cc3)sc2n1	2	1	9.4*	2	0	0	GAA30 counter=98*;GAA850 confirm=32*
CCOC(=O)c1ccc2[nH]c3c(c2c1)CCCCC3=O	3	1	8.1*	10	-1	-1	GAA30 counter=65*;GAA850 confirm=25*
CCC(=O)OCCCN1CCC2(CCCCC2)C1=O	1	·	·	0	·	-1
S=C(NCCc1ccccc1)Nc1ccccn1	1	1	8.0*	9	1	-1	GAA30 counter=98*;GAA850 confirm=30*
CCCC/C=C1/[C@@H](CC)N(Cc2ccc(OC)cc2OC)C2=N[C@@H](c3ccccc3)CC(=O)N21	-2	·	·	4	·	-1
O=C(OC12CCCN(C1)/C(=C/c1ccc(Cl)cc1)C2)c1ccc(F)cc1 (stereo unspecified)	3	0	·	-3	·	-1
COc1cc2sc3cc(NCc4ccc(C)o4)ccc3c(=O)c2cc1OC	2	1	11*	7	0	-1	GAA30 counter=109*;GAA850 confirm=35*
COC(=O)C(NC(=O)c1ccc(F)cc1)(Nc1ncc(S(=O)(=O)c2ccc([N+](=O)[O-])cc2)s1)C(F)(F)F (stereo unspecified)	-3	-1	9.8*	-3	-1	-1	GAA30 counter=21;GAA850 confirm=14*
Cc1cccc(NC(=O)C(=O)NCC2CCCO2)c1 (stereo unspecified)	3	3.8*	6	13*	0	-1
SMILES	hcDAF-12 act	DAX1 inh-1	GAA850 FXN act	hgDAF12 agonist	DAX1 inh-2	ssDAF12 agonist	others
CN(C)CCC(=O)c1ccc2c(c1)OCO2	-1	0	-2	-1	4	-1
O=C(Nc1c(-c2ccccc2)nc2ncccn12)C1CC1	1	1	·	-3	·	-1
COC(=O)c1cccc(CC2(C)C(=O)Nc3cc(-c4ccccc4Cl)ccc32)c1 (stereo unspecified)	1	3	17*	3	·	-1	GAA30 counter=58*;GAA850 confirm=31*
Cc1cccc(NC(=O)Nc2ccccc2[N+](=O)[O-])n1	-1	0	9.3*	3	3	0	GAA30 counter=67*;GAA850 confirm=25*
Cc1ccc(-c2cc(-c3ccccc3)c(C#N)c(N)n2)o1	-1	-1	-2	-1	-1	-1
O=C(O)c1ccc(/C=N/Nc2cccc(C(F)(F)F)c2)cc1	1	4.3*	10*	3	0	-1	GAA30 counter=99*;GAA850 confirm=39*
CC(C)OC(=O)C1=CNCC(C)(C)c2c1[nH]c1cc(F)ccc21	3	·	·	2	·	0
O=C1c2cccc3c(N4CCCCC4)ccc(c23)C(=O)N1CCO	1	0	8.3*	6	-1	0	GAA30 counter=88*;GAA850 confirm=33*
CCOc1cccc(-c2nn3c(-c4cccc(C)c4)nnc3s2)c1	-1	1	·	0	·	-1
COc1ccc(NC(=S)Nc2ccccn2)c(OC)c1	0	0	8.1*	6	1	0	GAA30 counter=107*;GAA850 confirm=46*
Cc1cccc(NC(=O)/C(C#N)=C/c2ccc(Cl)cc2)n1	-1	0	0	-2	2	-1
C/C=C/Cn1c(SCc2ccc(C)cc2)nc2c1c(=O)[nH]c(=O)n2C	0	0	8.7*	1	2	-1	GAA30 counter=23*;GAA850 confirm=21*
COc1ccc(/C=C(/C(=O)c2cccs2)N2C=CC=CC2=C(C#N)C#N)cc1	2	-1	14*	0	-1	-1	GAA30 counter=-1;GAA850 confirm=22*
CCOc1ccccc1Nc1nc(-c2cccnc2)cs1	0	-1	2	3	1	-1
C[C@@H]1ON(C)[C@H]2C[C@H]3c4[nH]c5cccc(-c6ccccc6F)c5c4CCN3C(=O)[C@@H]12	-2	-1	·	-5	·	0
CC1(C(=O)Nc2nc3ccccc3s2)CC1(Br)Br (stereo unspecified)	2	1	11*	4	1	0	GAA30 counter=103*;GAA850 confirm=36*
CCN1CCCCC(NC(=O)c2cc(OC)c(OC)c(OC)c2)C1=O (stereo unspecified)	1	0	·	6	·	-1
Cc1ccc(-c2nnc(SCC(=O)c3ccc(O)c(O)c3)n2-c2ccc(Cl)cc2)cc1	0	-2	·	-3	·	-1
